Results from publication PMC4336329 (PLoS ONE, 2015).
Among all 310,000 compounds or so, about 14,000 (4.5%) showed an effect of 50% or more. The effect is printed as a negative number. The sample holds strong results, similar compounds and a random draw of the others, so the mix is not that of the screen.

Biological target: human ether-à-go-go-related gene (hERG) potassium channel (human, UniProt Q12809)
Test: primary screen, population patch clamp on CHO cells stably expressing hERG; higher = less effect of the substance
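Note: peak tail current of the secondary pulse compared with the same well before compound.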

Sequence of human ether-à-go-go-related gene (hERG) potassium channel (Q12809 whole entry, looked up): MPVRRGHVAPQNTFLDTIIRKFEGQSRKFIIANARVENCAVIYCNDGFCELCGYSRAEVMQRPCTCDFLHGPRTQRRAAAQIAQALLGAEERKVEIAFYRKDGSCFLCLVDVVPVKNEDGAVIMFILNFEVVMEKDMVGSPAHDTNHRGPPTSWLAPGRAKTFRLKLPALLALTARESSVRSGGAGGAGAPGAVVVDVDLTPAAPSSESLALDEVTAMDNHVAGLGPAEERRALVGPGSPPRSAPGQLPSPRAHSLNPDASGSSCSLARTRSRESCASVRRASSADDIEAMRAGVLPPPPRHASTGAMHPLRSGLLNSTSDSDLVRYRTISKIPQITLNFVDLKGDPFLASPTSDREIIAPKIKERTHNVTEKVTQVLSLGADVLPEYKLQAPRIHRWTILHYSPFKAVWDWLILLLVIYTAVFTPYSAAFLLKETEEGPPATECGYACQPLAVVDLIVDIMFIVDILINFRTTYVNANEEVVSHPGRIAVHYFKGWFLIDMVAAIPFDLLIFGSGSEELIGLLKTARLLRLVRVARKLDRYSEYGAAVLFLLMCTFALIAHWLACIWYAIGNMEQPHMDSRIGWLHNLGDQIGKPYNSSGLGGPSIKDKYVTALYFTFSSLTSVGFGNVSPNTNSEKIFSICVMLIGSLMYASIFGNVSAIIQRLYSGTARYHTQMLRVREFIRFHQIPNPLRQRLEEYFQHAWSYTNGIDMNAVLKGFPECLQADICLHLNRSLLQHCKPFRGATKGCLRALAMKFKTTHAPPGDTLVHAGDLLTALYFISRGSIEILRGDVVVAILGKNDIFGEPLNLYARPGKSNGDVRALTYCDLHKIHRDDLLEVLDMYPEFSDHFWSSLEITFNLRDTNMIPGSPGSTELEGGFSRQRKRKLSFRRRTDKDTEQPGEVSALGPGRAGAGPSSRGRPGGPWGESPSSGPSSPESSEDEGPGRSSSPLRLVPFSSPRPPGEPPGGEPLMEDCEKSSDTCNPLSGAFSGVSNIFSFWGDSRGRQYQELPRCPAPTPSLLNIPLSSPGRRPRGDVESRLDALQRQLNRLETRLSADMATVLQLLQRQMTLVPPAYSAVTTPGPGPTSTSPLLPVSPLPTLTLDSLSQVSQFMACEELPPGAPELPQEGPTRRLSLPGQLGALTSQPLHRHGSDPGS

SMILES	hERG current change (%, negative = inhibition) at 10uM
COc1ccc2c(c1)CCc1sc(NC(=O)c3ccc(C)cc3)nc1-2	10.9%
CCC(=O)Nc1ccc(NC(=O)c2cccc3ccccc23)cc1	23.9%
CSc1ncc(CN2CCC(C(=O)Nc3cccc(-c4cscn4)c3)CC2)cn1	-35.7%
Cc1cccc(Cn2c(Cc3ccccc3)nc3ccccc32)c1	-24.6%
Cc1ccc(S(=O)(=O)Nc2c(NC3CCCCC3)c3ccccc3oc2=O)cc1	-33.9%
CN=C(Nc1cc(C)nn1-c1ccccc1)c1ccc(F)cc1	-9.94%
Cc1ccc(S(=O)(=O)NCCC(=O)NCC(c2ccc(F)cc2)N2CCOCC2)cc1 (stereo not drawn)	-5.84%
COCCn1nnnc1C(c1ccc(OC)c(OC)c1)N1CCN(c2nc3ccccc3s2)CC1 (stereo not drawn)	-56.3%
O=C(Cc1ccccc1)Nc1ccc(N2CCOCC2)cc1N1CCOCC1	-0.646%
CN(C)CCC(O)c1ccccc1 (stereo not drawn)	9.45%
COc1ccccc1CCC(=O)Nc1ncc(C)s1	16.3%
COc1cc(C2Nc3cccc4cccc(c34)N2)ccc1OC(C)=O	11.2%
CC1CCCCN1CCCNc1c(C=O)c(=O)[nH]c2ccccc12 (stereo not drawn)	-3.96%
COc1ccc(CN(C)C(=O)c2cc(S(=O)(=O)N3CCOCC3)ccc2N2CCCC2)cc1	-35.2%
O=C(Cc1ccc(S(=O)(=O)N2CCOCC2)s1)OCc1ccc(Cl)cc1	-20.1%
COCCN(C(=O)COC(=O)c1cccc2ccccc12)c1c(N)n(Cc2ccccc2)c(=O)[nH]c1=O	-0.159%
Cc1cccc(C(=O)NC2CCN(CC(=O)NCc3ccccc3F)CC2)c1	-33.2%
COc1cccc(NC(=O)c2cccc(OC)c2OC)c1	-0.56%
Cc1nc(NCCCn2ccnc2)c2oc3ccccc3c2n1.Cl	-69.8%
C=CCn1c(SCc2ccc(OC)cc2)nnc1-c1cccnc1	-26.9%
CCn1c(SCC(=O)N/N=C/C=C\c2ccccc2[N+](=O)[O-])nc2ccccc21	-63.8%

SMILES	hERG current change (%, negative = inhibition) at 10uM
COc1ccc(NC(=O)CCN2CC(C)OC(C)C2)c(OC)c1.Cl (stereo not drawn)	13.2%
O=C(NCc1cccs1)c1cccn2c(=O)c3sccc3nc12	-7.79%
COc1cc(CC(=O)OCC(=O)NC2CC2)cc(OC)c1OC	10.4%
CN1CCN(CC(O)COCc2ccc3c(c2)OCO3)CC1.Cl (stereo not drawn)	6.52%
CS(=O)(=O)N(CC(=O)N1CCN(Cc2ccccc2)CC1)c1cccc(Cl)c1	-63.8%
Cc1ccc(N2C(=O)CC(Sc3nc(-c4ccccc4)c4cc(Cl)ccc4n3)C2=O)c(C)c1 (stereo not drawn)	3.36%
CCNC(=O)N1CCN(C(=O)NCC)CC1	15.7%
O=C(CCN1c2ccccc2Sc2ccccc21)OCC(=O)N1CCN(C(=O)c2ccco2)CC1	-66%
O=C(NCCN1C(=O)S/C(=C\c2ccc(F)cc2)C1=O)c1cccc(S(=O)(=O)N2CCOCC2)c1	-3.04%
O=C(CN1CCCC1)Nc1ccc(S(=O)(=O)N2CCCCC2)cc1	4.2%
COc1ccc(S(=O)(=O)N2CCN(C)CC2)cc1C(=O)Nc1ccccc1	1.79%
Cc1ccc(CSCC(=O)N(C)CC(=O)Nc2cccc(F)c2)cc1	-17.5%
O=S1(=O)CC2SC(=S)N(c3ccccc3)C2C1 (stereo not drawn)	7.98%
CCN(CC(=O)NC(C)C)C(=O)c1ccc(S(=O)(=O)N(C)c2ccccc2OC)cc1	-2.53%
OCCC1CN(C/C(Cl)=C/c2ccccc2)CCN1C1CCCC1 (stereo not drawn)	-77.4%
CC(NC(=O)CN(C)Cc1ccc(Br)cc1)c1ccccc1 (stereo not drawn)	-19.3%
O=C(C1CCN(C2CCN(C/C(Cl)=C/c3ccccc3)CC2)CC1)N1CCOCC1	-64.1%
COc1ccc(OC)c(S(=O)(=O)N2CCN(C(=O)c3cc(C4CC4)nn3-c3ccccc3)CC2)c1	-11.1%
Cc1cc(Cl)ccc1NC(=S)N1CCN(C(=O)c2ccco2)CC1	-8.95%
COc1cc(/C=N/Nc2nc(=O)[nH]nc2C)cc(OC)c1O	11.7%
CCOc1ccc(NC(=O)C2CCC(C)(C(=O)O)C2(C)C)cc1 (stereo not drawn)	6.49%
